# According to PubChem BioAssay:
# “And” between values parts separate entries of the source, which are not always exact repeats. Identical values can stand only once. The source made the active and inactive calls.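 The calls were made as follows, unless noted: active = compounds whose cell count with miR-34 switched on is under 0.7 times the count with it off; inactive = the rest.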
# Legend:
# [1] = stimulators of nuclear beta-catenin in C2C12, primary screen, imaging, WNT3A-conditioned medium, mouse C2C12, NPC library (AID 1117326; in the data active = nuclear beta-catenin stimulation mostly above about 4.2%, no sharp cut-off; inactive = mostly below about 10%); conditions: stronger effect = higher value
# [2] = stimulators of insulin release from INS-1E, primary screen, cell-based, 5 mM glucose, NPC library (AID 1117329;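 active = compound raises insulin release from rat beta cells at 5 mM glucose, no numeric limit stated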); conditions: rat INS-1E insulin secretion, at 10 µM, stronger effect = higher value
# [3] = growth inhibition of GSK3B-pretreated HCT116 cells – cell-based, CellTiter-Glo, 0.2 to 20 µM (AID 1117336;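 active = compounds lowering colon cancer cell viability after pretreatment blocking the GSK3B kinase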); conditions: HCT116 viability after GSK3B inhibitor, at 20 µM, stronger effect = higher value
# [4] = inhibition of endothelial tube formation, primary screen, imaging, VEGF stimulated, CD31 staining, tube area, NPC library (AID 1117340;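 active = compound that reduces growth-factor-driven endothelial tube area in a mixed cell culture, no cutoff stated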); conditions: VEGF-stimulated ADSC/ECFC co-culture, at 10 µM, stronger effect = higher value
# [5] = glucagon-like peptide 1 release enhancers, primary assay, NCI-H716 cell line, NPC library (AID 1117341;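 active = compound raises GLP1 secretion from the human gut endocrine cells, with no numeric limit stated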); conditions: NCI-H716 cells, at 10 µM, stronger effect = higher value
# [6] = HCT116 colon cancer cell growth inhibition, primary screen, CellTiter-Glo luminescence, NPC library (AID 1117342;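 active = compounds that lower survival of HCT116 colon cancer cells in the luminescence readout, no numeric limit stated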); conditions: at 20 µM (top of the series)
# [7] = CellTiter-Glo luminescent readout of SW480 viability loss, NPC library primary (AID 1117343;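 active = compounds that lower viability of the colon cancer cells in the luminescence readout, with no numeric limit stated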); conditions: CellTiter-Glo luminescence; at 20 µM (top of the series) unless noted
# [8] = decreased DLD-1 cellular survival, CellTiter-Glo luminescent readout, NPC compound collection, primary HTS (AID 1117346;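 active = compounds that lower survival of DLD-1 colon cancer cells in the luminescence readout, no cutoff given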); conditions: DLD-1 viability, CellTiter-Glo luminescence; at 20 µM (top of the series)
# [9] = differential killing of epithelial or mesenchymal cells, primary screen, imaging, PC-3E GFP, TEM4-18 mCherry, co-culture (AID 1345086;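 active = compounds killing one labelled cell type while sparing the other, by normalised counts and ratio limits, not self-fluorescent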;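 as to all read-outs here: cells exposed to compound for 72 h before imaging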;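 as to red/green cell ratio (normalised): normalised mesenchymal count divided by normalised epithelial count so high means epithelial killing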); conditions: imaging cell counts, at 1 µM; for red/green cell ratio (normalised): actives lie on both sides, counts scaled to control wells, 1 = unselective
# [10] = sensitizers of A549 cells to miR-34 induction, primary screen, imaging, A549 dox-inducible miR-34, nuclei and caspase counts (AID 1347080); conditions: A549 miR-34 inducible, Hoechst nuclei count, 48 h
# [11] = biological target: NAD(+) hydrolase SARM1 (Homo sapiens) (UniProt Q6SZW1); test: SARM1 TIR NADase inhibitors, cell lysate, NAD-Glo luminescence (AID 1508614;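 active = compound whose remaining NAD level is above about 45 nM, limit read from the data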;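 also: higher remaining NAD means stronger inhibition of SARM1 NADase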); conditions: SAM-TIR HEK293T lysate NADase, at 1 µM, stronger effect = higher value
# [12] = liver-stage malaria parasite growth inhibition, primary screen, cell-based, HepG2, luciferase luminescence, HepG2 viability (AID 624349; in the data active = parasite load remaining mostly below about 12%, no sharp cut-off; inactive = mostly above about 10%;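 also: 100% = mean of DMSO negative control wells on the same plate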); conditions: P. berghei liver stage in HepG2, luciferase luminescence, concentration not given here; parasite load remaining: stronger effect = lower value; viability: measured here: HepG2 viability without parasites
# [13] = survival rescue of mitochondrial mutant cells in low glucose, primary screen, MELAS cybrids, Rieske KO mouse fibroblasts, CellTiter-Glo (AID 1508586;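 active = mean z-score across replicates of 1.96 or higher in either the MELAS or the Rieske mutant cell line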;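 also: z relative to plate mean and SD of compound and empty wells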)
# [14] = hESC survival regulators, cell-based (AID 493140; call rule not given here;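 also: cells exposed to compounds for four days before counting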); conditions: human embryonic stem cell survival screen; stronger effect = higher value
# [15] = measured here: epithelial PC-3E GFP cell survival
# [16] = measured here: mesenchymal TEM4-18 mCherry cell survival
# [17] = stronger effect = lower value, cell number ratio, induced over uninduced
# [18] = measured here: relative caspase fold change +Dox/-Dox
# [19] = measured here: total cells with miR-34 induction, stronger effect = lower value
# [20] = measured here: total cells without miR-34 induction
# [21] = MELAS cybrid survival, CellTiter-Glo 48 h, stronger effect = higher value
# [22] = Rieske KO mouse fibroblast survival, CellTiter-Glo 72 h
# Chain of NAD(+) hydrolase SARM1 (Homo sapiens) (Q6SZW1 whole entry, looked up): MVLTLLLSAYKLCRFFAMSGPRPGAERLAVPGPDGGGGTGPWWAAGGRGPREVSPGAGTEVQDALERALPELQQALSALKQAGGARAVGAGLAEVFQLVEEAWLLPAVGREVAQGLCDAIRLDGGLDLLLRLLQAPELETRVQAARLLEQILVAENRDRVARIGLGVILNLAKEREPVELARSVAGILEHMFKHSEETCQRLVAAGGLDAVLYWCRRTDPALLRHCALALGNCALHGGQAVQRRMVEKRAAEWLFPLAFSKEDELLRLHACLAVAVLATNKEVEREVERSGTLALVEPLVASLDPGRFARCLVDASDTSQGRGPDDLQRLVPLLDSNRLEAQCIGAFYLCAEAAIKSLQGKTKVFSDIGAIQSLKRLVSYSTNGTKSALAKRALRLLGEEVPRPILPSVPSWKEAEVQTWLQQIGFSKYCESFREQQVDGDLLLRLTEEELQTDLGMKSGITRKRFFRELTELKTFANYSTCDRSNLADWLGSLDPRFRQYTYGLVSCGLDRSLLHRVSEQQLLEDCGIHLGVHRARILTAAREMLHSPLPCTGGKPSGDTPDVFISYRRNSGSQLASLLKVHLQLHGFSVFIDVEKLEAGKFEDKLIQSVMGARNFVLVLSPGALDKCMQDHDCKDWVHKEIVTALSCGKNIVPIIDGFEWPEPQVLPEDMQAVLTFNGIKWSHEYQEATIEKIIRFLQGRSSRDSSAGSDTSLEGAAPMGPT
compound,measurement,setting,value
CCCCC(CC)COc1ccc(-c2nc(-c3ccc(OC)cc3)nc(-c3ccc(OCC(CC)CCCC)cc3O)n2)c(O)c1 (stereo unspecified),nuclear beta-catenin stimulation,[1]; at 10 µM,-1% (inactive)
same,nuclear beta-catenin stimulation,"[1]; stimulation, at 2 µM",2%
same,insulin secretion stimulation,[2],0.7% (inactive)
same,viability decrease,[3],4.7% (inactive)
same,tube area decrease,[4],2.9% (inactive)
same,GLP1 secretion stimulation,[5],-2.3% (inactive)
same,inhibition of viability,[6],-5.3% (inactive)
same,viability decrease (inhibition),[7],-1.3% (active)
same,viability decrease (inhibition),[8],-8.3% (inactive)
same,red/green cell ratio (normalised),[9],0.89 (inactive)
same,normalised cell number,[9]; [15],1.25
same,normalised cell number,[9]; [16],1.12
same,fold change,[10]; [17],0.959 (inactive)
same,fold change,[10]; [18],0.849
same,cell count,[10]; [19],9430
same,cell count,[10]; [20],9840
same,remaining NAD,[11],10 nM (inactive)
Cc1ncc(CSSCc2cnc(C)c(O)c2CO)c(CO)c1O,nuclear beta-catenin stimulation,[1]; at 10 µM,0.2% (inactive)
same,nuclear beta-catenin stimulation,"[1]; stimulation, at 2 µM",-2.2%
same,insulin secretion stimulation,[2],1.7% (inactive)
same,viability decrease,[3],4.2% (inactive)
same,tube area decrease,[4],-25.7% (inactive)
same,GLP1 secretion stimulation,[5],6.7% (inactive)
same,inhibition of viability,[6],14.3% (inactive)
same,viability decrease (inhibition),[7],6.1% (inactive)
same,viability decrease (inhibition),[8],15.6% (inactive)
same,red/green cell ratio (normalised),[9],0.89 (inactive)
same,normalised cell number,[9]; [15],1.03
same,normalised cell number,[9]; [16],0.92
same,fold change,[10]; [17],0.95 (inactive)
same,fold change,[10]; [18],0.868
same,cell count,[10]; [19],8920
same,cell count,[10]; [20],9390
same,remaining NAD,[11],10 nM (inactive)
O=C1OC(CN2CCOCC2)CN1/N=C/c1ccc([N+](=O)[O-])o1 (stereo unspecified),parasite load remaining,[12],37.8% (inactive)
same,viability,[12],89.8%
same,nuclear beta-catenin stimulation,[1]; at 10 µM,1.3% (inactive)
same,nuclear beta-catenin stimulation,"[1]; stimulation, at 2 µM",3.6%
same,insulin secretion stimulation,[2],-1.4% (inactive)
same,viability decrease,[3],31.8% (inactive)
same,tube area decrease,[4],-4.4% (inactive)
same,GLP1 secretion stimulation,[5],-0.3% (inactive)
same,inhibition of viability,[6],24.6% (inactive)
same,viability decrease (inhibition),[7],22% (inactive)
same,viability decrease (inhibition),[8],-32.5% (inactive)
same,red/green cell ratio (normalised),[9],1.05 (inactive)
same,normalised cell number,[9]; [15],1.05
same,normalised cell number,[9]; [16],1.1
same,fold change,[10]; [17],0.949 (inactive) and 0.857 (inactive)
same,fold change,[10]; [18],0.904 and 1.34
same,cell count,[10]; [19],8490 and 8240
same,cell count,[10]; [20],8940 and 9610
same,z-score,[13]; [21],-1.3 (inactive)
same,z-score,[13]; [22],-1.11
same,remaining NAD,[11],10 nM (inactive)
O=S(=O)(O)c1cc(I)c(O)c2ncccc12,nuclear beta-catenin stimulation,[1]; at 10 µM,-0.8% (inactive)
same,nuclear beta-catenin stimulation,"[1]; stimulation, at 2 µM",-0.5%
same,insulin secretion stimulation,[2],-0.3% (inactive)
same,viability decrease,[3],62.2% (active)
same,tube area decrease,[4],-5.5% (inactive)
same,GLP1 secretion stimulation,[5],-2.6% (inactive)
same,inhibition of viability,[6],41% (inactive)
same,viability decrease (inhibition),[7],77.9% (active)
same,viability decrease (inhibition),[8],53.4% (active)
same,red/green cell ratio (normalised),[9],1 (inactive)
same,normalised cell number,[9]; [15],1.1
same,normalised cell number,[9]; [16],1.11
same,fold change,[10]; [17],1.07 (inactive)
same,fold change,[10]; [18],0.778
same,cell count,[10]; [19],5970
same,cell count,[10]; [20],5570
same,remaining NAD,[11],10 nM (inactive)
Cc1cccc(C)c1NC(=O)c1ccccc1C(=O)O,nuclear beta-catenin stimulation,[1]; at 10 µM,0.1% (inactive)
same,nuclear beta-catenin stimulation,"[1]; stimulation, at 2 µM",0.7%
same,insulin secretion stimulation,[2],-0.4% (inactive)
same,viability decrease,[3],-4.6% (inactive)
same,tube area decrease,[4],-28.9% (inactive)
same,GLP1 secretion stimulation,[5],1.9% (inactive)
same,inhibition of viability,[6],3.1% (inactive)
same,viability decrease (inhibition),[7],49.6% (inactive)
same,viability decrease (inhibition),[8],17.1% (inactive)
same,red/green cell ratio (normalised),[9],0.84 (inactive)
same,normalised cell number,[9]; [15],0.94
same,normalised cell number,[9]; [16],0.79
same,fold change,[10]; [17],0.96 (inactive)
same,fold change,[10]; [18],0.664
same,cell count,[10]; [19],8770
same,cell count,[10]; [20],9130
same,remaining NAD,[11],10 nM (inactive)
Cc1cccc(C)c1NC(=O)CN1CCN(CCCC(c2ccc(F)cc2)c2ccc(F)cc2)CC1,survival,[14],2.42 (inactive)
same,parasite load remaining,[12],135% (inactive) and 49% (inactive)
same,viability,[12],101% and 79.5%
same,nuclear beta-catenin stimulation,[1]; at 10 µM,4.7% (inactive)
same,nuclear beta-catenin stimulation,"[1]; stimulation, at 2 µM",1.2%
same,insulin secretion stimulation,[2],-1.1% (inactive)
same,viability decrease,[3],99.6% (active)
same,tube area decrease,[4],82.9% (active)
same,GLP1 secretion stimulation,[5],-2.6% (inactive)
same,inhibition of viability,[6],99.7% (active)
same,viability decrease (inhibition),[7],97.6% (active)
same,viability decrease (inhibition),[8],102% (active)
same,red/green cell ratio (normalised),[9],1.02 (inactive)
same,normalised cell number,[9]; [15],1.1
same,normalised cell number,[9]; [16],1.13
same,fold change,[10]; [17],0.884 (inactive)
same,fold change,[10]; [18],1.28
same,cell count,[10]; [19],8280
same,cell count,[10]; [20],9370
same,z-score,[13]; [21],0.335 (inactive)
same,z-score,[13]; [22],0.284
CC(=O)Nc1ccc(C(=O)O)cc1,nuclear beta-catenin stimulation,[1]; at 10 µM,-0.6% (inactive)
same,nuclear beta-catenin stimulation,"[1]; stimulation, at 2 µM",0.4%
same,insulin secretion stimulation,[2],-1.8% (inactive)
same,viability decrease,[3],-11.6% (inactive)
same,tube area decrease,[4],-12.7% (inactive)
same,GLP1 secretion stimulation,[5],-0.1% (inactive)
same,inhibition of viability,[6],-18.3% (inactive)
same,viability decrease (inhibition),[7],13.7% (inactive)
same,viability decrease (inhibition),[8],11.3% (inactive)
same,red/green cell ratio (normalised),[9],1.14 (inactive)
same,normalised cell number,[9]; [15],0.87
same,normalised cell number,[9]; [16],0.99
same,fold change,[10]; [17],0.937 (inactive)
same,fold change,[10]; [18],1.06
same,cell count,[10]; [19],9250
same,cell count,[10]; [20],9880
same,remaining NAD,[11],10 nM (inactive)
O=c1[nH]c(=O)c2ccccc2o1,nuclear beta-catenin stimulation,[1]; at 10 µM,0.9% (inactive)
same,nuclear beta-catenin stimulation,"[1]; stimulation, at 2 µM",0.3%
same,insulin secretion stimulation,[2],-1.9% (inactive)
same,viability decrease,[3],-6.75% (inactive)
same,tube area decrease,[4],10.2% (inactive)
same,GLP1 secretion stimulation,[5],0.9% (inactive)
same,inhibition of viability,[6],-33.3% (inactive)
same,viability decrease (inhibition),[7],102% (active)
same,viability decrease (inhibition),[8],-5.5% (inactive)
same,red/green cell ratio (normalised),[9],0.79 (inactive)
same,normalised cell number,[9]; [15],1.11
same,normalised cell number,[9]; [16],0.88
same,fold change,[10]; [17],0.86 (inactive)
same,fold change,[10]; [18],0.838
same,cell count,[10]; [19],8540
same,cell count,[10]; [20],9930
same,remaining NAD,[11],10 nM (inactive)
CC(=O)c1ccc2c(c1)N(CCCN1CCC(CCO)CC1)c1ccccc1S2,survival,[14],3.92 (inactive)
same,parasite load remaining,[12],69.8% (inactive)
same,viability,[12],79.8%
same,nuclear beta-catenin stimulation,[1]; at 10 µM,3% (inactive)
same,nuclear beta-catenin stimulation,"[1]; stimulation, at 2 µM",0.4%
same,insulin secretion stimulation,[2],1.7% (inactive)
same,viability decrease,[3],78.7% (active)
same,tube area decrease,[4],3.9% (inactive)
same,GLP1 secretion stimulation,[5],-6.7% (inactive)
same,inhibition of viability,[6],77.2% (active)
same,viability decrease (inhibition),[7],85.4% (active)
same,viability decrease (inhibition),[8],60% (active)
same,red/green cell ratio (normalised),[9],1.13 (inactive)
same,normalised cell number,[9]; [15],0.92
same,normalised cell number,[9]; [16],1.04
same,fold change,[10]; [17],0.911 (inactive)
same,fold change,[10]; [18],0.592
same,cell count,[10]; [19],8130
same,cell count,[10]; [20],8930
same,z-score,[13]; [21],-0.364 (inactive)
same,z-score,[13]; [22],-0.0941
same,remaining NAD,[11],10 nM (inactive)
